The record followed here is PubChem BioAssay (EPA / NIEHS).

“And” between values parts separate entries of the source, which are not always exact repeats. Equal values may be shown once. A structure can be active in one record and inactive in another. The source made the active and inactive calls. Rule for the calls: active = hit-call score of the fitted dose curve at least 0.9, where 1 is the maximum; inactive = score below 0.9.

What is called AC50 is the concentration at which the activity in the assay is half-maximal.

Common to all, as to conditions: mRNA level, 48 h; actives raise or lower the signal
Read-out in assay [1]: Glutathione S-transferase M3 (GSTM3), GSTM3 (gene 2947)
Briefly: LTEA_HepaRG_GSTM3: Life Technologies and Expression Analysis (LTEA) Assay for Glutathione S-transferase M3 (GSTM3) using HepaRG (AID 2283501). The method in brief:
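GSTM3 transcript levels came from Fluidigm TaqMan qRT-PCR normalized to three housekeeping genes, fitted in both directions against DMSO. HepaRG cultures received chemicals for 48 h in serum-free induction medium (0.5% DMSO), 8 half-log concentrations up to 100 uM, duplicate.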

Read-out in assay [2]: Heat shock 70 kDa protein 1 (HSPA1A), gene 3303
The experiment in a line: LTEA_HepaRG_HSPA1A: Life Technologies and Expression Analysis (LTEA) Assay for Heat shock 70 kDa protein 1 (HSPA1A) using HepaRG (AID 2283502). The method in brief:
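Cells were plated and cultured for 48 h, then switched to serum-free induction medium. Chemicals were added at eight half-log concentrations up to 100 uM for 48 h. RNA was then isolated and HSPA1A measured by qRT-PCR with bidirectional curve fitting against DMSO.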

Read-out in assay [3]: Hypoxia-inducible factor 1-alpha (Homo sapiens) (UniProt Q16665)
The experiment in a line: LTEA_HepaRG_HIF1A: Life Technologies and Expression Analysis (LTEA) Assay for Hypoxia-inducible factor 1 (HIF1A) Trancription factor using HepaRG (AID 2283503). The gist of the method:
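HIF1A transcript level read by qRT-PCR (ACTB, GAPDH, POLR2A normalization) after 48 h chemical exposure of HepaRG cultures. Eight half-log concentrations, top 100 uM, 0.5% DMSO vehicle, duplicates; bidirectional curve fit against DMSO baseline.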

Read-out in assay [4]: 3-Hydroxy-3-Methylglutaryl-CoA Synthase 2 (HMGCS2), HMGCS2 (gene 3158)
The experiment in a line: LTEA_HepaRG_HMGCS2: Life Technologies and Expression Analysis (LTEA) Assay for 3-Hydroxy-3-Methylglutaryl-CoA Synthase 2 (HMGCS2) using HepaRG (AID 2283504). The gist of the method: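 Readout is HMGCS2 transcript by qRT-PCR, housekeeping-normalised (ACTB/GAPDH/POLR2A) and fitted bidirectionally against 0.5% DMSO. Differentiated HepaRG cells received chemicals 48 h, duplicate wells, eight half-log concentrations topping at 100 uM.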

Read-out in assay [5]: HGF (gene 3082)
Briefly: LTEA_HepaRG_HGF: Life Technologies and Expression Analysis (LTEA) Assay for Hepatocyte Growth Facto (HGF) using HepaRG (AID 2283505). The gist of the method: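 HGF transcript was quantified by TaqMan qRT-PCR against three housekeeping genes after 48 h treatment of HepaRG cells. Exposure ran in duplicate over eight half-log steps topping at 100 uM in 0.5% DMSO vehicle.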

Read-out in assay [6]: Insulin Like Growth Factor 1 (IGF1), IGF1 (gene 3479)
The experiment in a line: LTEA_HepaRG_IGF1: Life Technologies and Expression Analysis (LTEA) Assay for Insulin Like Growth Factor 1 (IGF1) using HepaRG (AID 2283506). The gist of the method:
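Cells are thawed, plated and cultured 48 h, then exposed in duplicate to chemical (highest 100 uM, half-log steps, 0.5% DMSO) for another 48 h. Total RNA is analysed by Fluidigm qRT-PCR for IGF1 expression relative to vehicle.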

Read-out in assay [7]: Intercellular Adhesion Molecule 1 (ICAM1), ICAM1 (gene 3383)
The experiment in a line: LTEA_HepaRG_ICAM1: Life Technologies and Expression Analysis (LTEA) Assay for Intercellular Adhesion Molecule 1 (ICAM1) using HepaRG (AID 2283507). The method in brief:
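ICAM1 transcript levels measured by qRT-PCR, normalized to three housekeeping genes (ACTB, GAPDH, POLR2A), after 48 h chemical exposure of HepaRG cells. Duplicate eight-point half-log series from 100 uM in 0.5% DMSO; gain or loss fitted against vehicle.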

Read-out in assay [8]: Insulin-like growth factor-binding protein 1 (IGFBP1), IGFBP1 (gene 3484)
Briefly: LTEA_HepaRG_IGFBP1: Life Technologies and Expression Analysis (LTEA) Assay for Insulin-like growth factor-binding protein 1 (IGFBP1) using HepaRG (AID 2283508). The gist of the method:
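Read-out is qRT-PCR transcript level normalized to three housekeeping genes, fitted in both directions against 0.5% DMSO. Differentiated HepaRG cells received eight half-log concentrations (top 100 uM) in duplicate for 48 h in serum-free induction medium.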

Read-out in assay [9]: Interleukin 6 (IL6), IL6 (gene 3569)
The experiment in a line: LTEA_HepaRG_IL6: Life Technologies and Expression Analysis (LTEA) Assay for Interleukin 6 (IL6) using HepaRG (AID 2283509). The method in brief: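 Transcript levels, normalized to three housekeeping genes, were quantified by qRT-PCR after 48 h chemical treatment of HepaRG cells. Eight-point half-log series from 100 uM in 0.5% DMSO, duplicates. Fitted both directions against DMSO baseline.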

Read-out in assay [10]: Interleukin 6 Receptor (IL6R), IL6R (gene 3570)
The experiment in a line: LTEA_HepaRG_IL6R: Life Technologies and Expression Analysis (LTEA) Assay for Interleukin 6 Receptor (IL6R) using HepaRG (AID 2283510).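 For AC50: differentiated human HepaRG liver cells in serum-free induction medium.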 The gist of the method:
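Cells were thawed, plated and cultured 48 h, then medium was changed to serum-free induction medium. Chemicals were added in duplicate (100 uM top, half-log steps, 0.5% DMSO) for 48 h. Lysates were analyzed by qRT-PCR for IL6R expression.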

Read-out in assay [11]: Potassium channel subfamily K member 1 (KCNK1), KCNK1 (gene 3775)
Briefly: LTEA_HepaRG_KCNK1: Life Technologies and Expression Analysis (LTEA) Assay for Potassium channel subfamily K member 1 (KCNK1) using HepaRG (AID 2283511). The gist of the method:
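KCNK1 transcript measured by TaqMan qRT-PCR against three housekeeping genes, after HepaRG cells were treated 48 h with eight half-log concentrations (top 100 uM, 0.5% DMSO). Curves fitted bidirectionally relative to vehicle.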

Read-out in assay [12]: Keratin 19 (KRT19), KRT19 (gene 3880)
Briefly: LTEA_HepaRG_KRT19: Life Technologies and Expression Analysis (LTEA) Assay for Keratin 19 (KRT19) using HepaRG (AID 2283512). The method in brief:
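KRT19 transcript measured by TaqMan qRT-PCR, referenced to three housekeeping genes, after HepaRG cells received test chemicals for 48 h. Eight half-log concentrations, top 100 uM, 0.5% DMSO vehicle; increases and decreases both fitted.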

Read-out in assay [13]: JUN Transcription Factor, JUN (gene 3725)
Briefly: LTEA_HepaRG_JUN: Life Technologies and Expression Analysis (LTEA) Assay for JUN Transcription Factor using HepaRG (AID 2283513). The method in brief:
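Read-out is JUN transcript level by TaqMan qRT-PCR, normalized to ACTB, GAPDH and POLR2A, after 48 h chemical treatment of HepaRG cells. Concentration-response spanned eight half-log points up to 100 uM in 0.5% DMSO.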

Read-out in assay [14]: Lipase C (LIPC), LIPC (gene 3990)
The experiment in a line: LTEA_HepaRG_LIPC: Life Technologies and Expression Analysis (LTEA) Assay for Lipase C (LIPC) using HepaRG (AID 2283514). The gist of the method: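 LIPC expression was quantified by qRT-PCR against three housekeeping genes (ACTB, GAPDH, POLR2A). Differentiated human HepaRG cells received eight half-log doses (top 100 uM, 0.5% DMSO) in duplicate for 48 h; fitting bidirectional relative to DMSO.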

Read-out in assay [15]: Lipoprotein lipase (LPL), LPL (gene 4023)
Briefly: LTEA_HepaRG_LPL: Life Technologies and Expression Analysis (LTEA) Assay for Lipoprotein lipase (LPL) using HepaRG (AID 2283515). The method in brief:
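LPL transcript levels quantified by TaqMan qRT-PCR against three housekeeping genes after 48 h chemical treatment of HepaRG cells. Eight-point half-log series from 100 uM in 0.5% DMSO, tested in duplicate; bidirectional fitting versus vehicle.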

Read-out in assay [16]: MicroRNA 122 (MIR122), gene 406906
Briefly: LTEA_HepaRG_MIR122: Life Technologies and Expression Analysis (LTEA) Assay for MicroRNA 122 (MIR122) using HepaRG (AID 2283516). Note: the transcript read is the microRNA miR-122. The gist of the method: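 Human liver HepaRG cultures receive test chemicals for 48 h at eight half-log concentrations from 100 uM. Expression is quantified by qRT-PCR with ACTB/GAPDH/POLR2A normalization and fitted bidirectionally against 0.5% DMSO.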

Read-out in assay [17]: matrix metalloproteinase-10 (MMP10), MMP10 (gene 4319)
Briefly: LTEA_HepaRG_MMP10: Life Technologies and Expression Analysis (LTEA) Assay for matrix metalloproteinase-10 (MMP10) using HepaRG (AID 2283517). The method in brief: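 Expression measured by TaqMan qRT-PCR with ACTB/GAPDH/POLR2A normalisation after 48 h chemical exposure of HepaRG cells. Eight half-log concentrations, top 100 uM, 0.5% DMSO vehicle, duplicates; gain or loss fitted against vehicle.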

Read-out in assay [18]: MYC, MYC (gene 4609)
The experiment in a line: LTEA_HepaRG_MYC: Life Technologies and Expression Analysis (LTEA) Assay for MYC using HepaRG (AID 2283518). The method in brief:
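MYC transcript changes, up or down relative to 0.5% DMSO, from TaqMan qRT-PCR normalized to three housekeeping genes. Human HepaRG cultures received chemicals for 48 h at eight half-log concentrations up to 100 uM, in duplicate.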

Read-out in assay [19]: matrix metalloproteinase-3 (MMP3), MMP3 (gene 4314)
The experiment in a line: LTEA_HepaRG_MMP3: Life Technologies and Expression Analysis (LTEA) Assay for matrix metalloproteinase-3 (MMP3) using HepaRG (AID 2283519). The method in brief: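 Fluidigm-based TaqMan qRT-PCR, normalized to ACTB, GAPDH and POLR2A and fitted bidirectionally versus 0.5% DMSO, measured transcript levels. Treatment: duplicate 48 h exposures of HepaRG cells, ~100,000/well, to eight half-log concentrations topping at 100 uM.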

Read-out in assay [20]: Paternally Expressed 10 (PEG10), PEG10 (gene 23089)
Briefly: LTEA_HepaRG_PEG10: Life Technologies and Expression Analysis (LTEA) Assay for Paternally Expressed 10 (PEG10) using HepaRG (AID 2283520).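 For AC50: PEG10 transcript by qRT-PCR normalised to ACTB GAPDH and POLR2A.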 The gist of the method:
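Human HepaRG cultures are dosed for 48 h across an eight-point half-log series starting at 100 uM, with 0.5% DMSO as vehicle and baseline. Gain or loss of PEG10 transcript is measured by qRT-PCR and fitted in both directions.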

Sequence of Hypoxia-inducible factor 1-alpha (Homo sapiens) (Q16665 whole entry, looked up): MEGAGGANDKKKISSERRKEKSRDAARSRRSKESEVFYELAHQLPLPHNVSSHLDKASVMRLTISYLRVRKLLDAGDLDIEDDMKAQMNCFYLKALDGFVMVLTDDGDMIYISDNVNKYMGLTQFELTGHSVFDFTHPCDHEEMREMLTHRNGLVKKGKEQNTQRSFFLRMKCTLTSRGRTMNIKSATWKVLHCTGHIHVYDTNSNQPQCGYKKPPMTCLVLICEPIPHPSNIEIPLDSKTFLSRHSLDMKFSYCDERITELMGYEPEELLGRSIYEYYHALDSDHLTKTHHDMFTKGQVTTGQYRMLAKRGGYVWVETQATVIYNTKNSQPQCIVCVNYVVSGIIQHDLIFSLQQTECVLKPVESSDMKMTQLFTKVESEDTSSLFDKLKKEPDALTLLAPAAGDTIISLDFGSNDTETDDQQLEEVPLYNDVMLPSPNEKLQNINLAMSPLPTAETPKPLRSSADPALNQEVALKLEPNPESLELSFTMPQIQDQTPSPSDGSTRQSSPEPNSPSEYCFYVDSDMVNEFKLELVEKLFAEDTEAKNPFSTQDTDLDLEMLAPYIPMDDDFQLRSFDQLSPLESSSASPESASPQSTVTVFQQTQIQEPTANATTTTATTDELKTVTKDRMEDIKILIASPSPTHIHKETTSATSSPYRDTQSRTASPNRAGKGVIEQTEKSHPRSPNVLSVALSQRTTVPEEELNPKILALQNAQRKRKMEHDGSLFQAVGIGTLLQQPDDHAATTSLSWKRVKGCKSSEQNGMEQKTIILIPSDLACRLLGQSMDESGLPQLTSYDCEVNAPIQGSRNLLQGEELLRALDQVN

Consider `C#C[C@]1(O)CC[C@H]2[C@@H]3CCc4cc(O)ccc4[C@H]3CC[C@@]21C`, for which the outcome in [1], in assay [2], in [3], in assay [4], in [5] and in [6] was inactive. Moreover, the compound was called inactive in assay [7], in assay [8], in [9], in assay [10], in assay [11] and in assay [12]. Further, the call in [13], in assay [14], in assay [15], in assay [16], in [17] and in assay [18] was inactive. For the same compound, the outcome in assay [19] and in assay [20] was inactive.

For `CC/C(=C(\c1ccccc1)c1ccc(OCCN(C)C)cc1)c1ccccc1`, the compound was classed as inactive in [1], in assay [3], in [4], in assay [5], in assay [6] and in assay [10]. The call in assay [12], in assay [14], in assay [15], in assay [16] and in [18] was inactive. The AC50 was 74.8 µM (active) and 76.4 µM (active) in [2]; 82 µM (active) in assay [3]; 66 µM (active) in assay [4]; 84.6 µM (active) in assay [6]; 85.1 µM (active) and 99.2 µM (active) in assay [7]; 65.9 µM (active) and 57 µM (active) in assay [8]. Besides, the AC50 in [9] is 71.4 µM (active) and 92.3 µM (active); in [10], 93.4 µM (active); in [12] it was 11.2 µM (active); in assay [13], 74.6 µM (active) and 89.2 µM (active); in [14], 93.9 µM (active); in assay [15], 76.5 µM (active). The AC50 in [17] was 75 µM (active) and 50 µM (active); in [18] it was 85.6 µM (active); in [19], 86.1 µM (active) and 92.9 µM (active); in assay [20], 53.8 µM (active) and 94 µM (active).

With `COC(=O)c1ccc(C(=O)OC)cc1`, the result in assay [1], in [2], in [3], in assay [4], in [5] and in assay [6] was inactive. For the same compound, the call in assay [7], in assay [8], in assay [9], in [10], in [11] and in assay [12] was inactive. The outcome in assay [13], in assay [14], in assay [15], in assay [16], in assay [17] and in [18] was inactive. Also, the outcome in assay [19] and in assay [20] was inactive.
